# Screens: PubChem, National Center for Advancing Translational Sciences (NCATS)
# TDP1 cell noCPT: qHTS for Inhibitors of human tyrosyl-DNA phosphodiesterase 1 (TDP1): qHTS in cells in absence of CPT | DT40 Tdp1-/- hTDP1 cells, no CPT, ATP luminescence, 48 h | Potency, µM (top dose mostly 46.2 µM), for inactives: top-dose activity change, negative = growth inhibition, usual class: inhibitors | actives 15% (n = 420,000) | AID 686978, 2013; note: potency is the fitted concentration of half-maximal effect; % is set by controls: 0 for no effect and ±100 for the full control effect; nearly all actives have a fitted effect of over 55% in size
#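 Readout: luminescence from CellTiter-Glo after 30 min in the dark at RT. Cells: DT40 Tdp1-/- with stable hTDP1, 400/well. Exposure: compounds alone, ≥48 hr, 37 °C.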
# Chronic BCR inh: chronic active BCR signaling inhibition | ABC-DLBCL IkBa-CBG/CBR reporter, luminescence ratio, 4 h | Potency, µM (doses to about 46.1 µM), without a hit: at the top dose activity change, negative = inhibition, hits mostly inhibitors | AID 493014 | actives 0.05% (n = 340,000); active = well fitted inhibition curve with a large enough effect in the signal ratio, with a control signal flat, not every such curve was filed as active; inconclusive = small, poorly fitted or top-dose-only effect, or effect the other way, or a change in a side signal; the % refers to the signal ratio;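 note: potency is the fitted concentration of half-maximal effect; plate controls were basal doxycycline-induced cells for no effect and cells given 10 µM MG132 for full effect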
#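 TMD8 ABC-DLBCL cells carrying doxycycline-inducible green luciferase fused to IkappaBalpha plus unfused red luciferase were exposed to compounds (up to 46 uM) for 4 hrs at 37C. Activity came from the overlap-corrected green/red luminescence ratio.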
# MCF10A rerep: induces DNA re-replication in MCF 10a normal breast cells; MCF 10A DNA re-replication, Hoechst nuclear intensity, 48 h; Potency, µM (doses to about 46.1 µM), inactives show top-dose activity, positive = re-replication, most hits filed as activators; actives 2.9% (n = 350,000); AID 624296; note: potency is the fitted concentration of half-maximal effect; % of control where 0% means no effect; nearly all actives have a fitted effect of over 50% in size
# SW480 rereplic: induces DNA re-replication in SW480 colon adenocarcinoma cells | SW480 DNA re-replication, Hoechst DNA content imaging, 48 h | actives 1.8% (n = 340,000) | AID 624297 | Potency, µM (titrated, usually from 46.1 µM), without a hit: at the highest dose re-replication activation, actives largely listed as activators; note: potency is the fitted concentration of half-maximal effect; % of control where 0% means no effect; nearly all actives have a fitted effect of over 55% in size
#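 Readout is total intensity of Hoechst-stained nuclei, excited at 405 nm and collected at 500-530 nm. Compound treatment lasted 48 hr at 37 C in 5% CO2 before staining.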
# TDP1 cell CPT: growth inhibition of DT40 Tdp1-/-;hTDP1 cells with camptothecin (screen for TDP1 inhibitors); chicken DT40 Tdp1-/-;hTDP1 cells + 20 nM CPT, ATP luminescence, 48 h; Potency, µM (series often up to 46.2 µM), without a hit: top-dose activity change, negative = growth inhibition, usual class: inhibitors; actives 12% (n = 420,000); AID 686979; note: potency is the fitted concentration of half-maximal effect; % is set by controls: 0 for no effect and ±100 for the full control effect; nearly all actives have a fitted effect of over 55% in size
#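 Chicken DT40 Tdp1-/- cells complemented with human TDP1, 400 cells/well, exposed to compounds plus 20 nM camptothecin for at least 48 h at 37 C; viability read as ATP content by CellTiter-Glo luminescence.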
# IL-1B inflam inh: inflammasome signaling inhibition, IL-1 beta readout. activity change, % at 57.5 µM. AID 743279. THP-1 LPS/ATP IL-1B secretion, AlphaLISA, 16 h; hits give low values. actives 4.7% (n = 360,000); in the data active = activity change below about -50%; inconclusive = mostly about -30% to -49%; note: % is set by controls: 0 for no effect and ±100 for the full control effect
#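 Secreted IL-1B measured by AlphaLISA bead assay after 16 h compound exposure of THP-1 cells; compounds (final up to 57.5 uM) added 1 h before LPS (250 ng/mL) and ATP (1.25 mM) stimulation; lower signal means less secretion.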
# Numbers without * were called inactive; i = inactive; ? = inconclusive; / = no result shown; ! = a repeat was not active; [ ] = remark or other dose. Shown are actives, neighbours in structure and some others; about 19% of the full set was active somewhere. Unless noted, calls come from the whole dose curve; as a rule, active = well fitted curve in the direction sought with a large enough effect; inconclusive = small, poorly fitted or top-dose-only effect, or another doubt; inactive = no such curve, though single readings can be large; an effect the other way counts as inactive or inconclusive.
SMILES,TDP1 cell noCPT,Chronic BCR inh,MCF10A rerep,SW480 rereplic,TDP1 cell CPT,IL-1B inflam inh
Cc1ccc(S(=O)(=O)N2CCN(C(=O)COC(=O)/C=C/c3ccccc3)CC2)c(C)c1,-28%,0%,1%,1%,16µM*,-12
CCOc1ccc(NC(=O)CN(C)C(=O)c2ccc(N3CCCC3)c([N+](=O)[O-])c2)cc1OCC,-20%,?,0%,-2%,0%,-4
COc1ccc(N/N=C/c2c(C(=O)O)ccc3ccccc23)cc1,3.3µM*,?,?,?,2.6µM*,173
Cc1ccnc(OC(C(=O)O)C(OCc2ccccc2)(c2ccc(F)cc2)c2ccc(F)cc2)n1 (centres undefined),-9%,?,12%,-7%,-10%,17
COc1ccc(N2CCN(CCCNC(=O)c3cc(Nc4ccccc4OC)nc4ccccc34)CC2)cc1,?,?,/,/,23µM*,/
CC(=O)c1c(C)[nH]c(C(=O)OC(C)C(=O)NC2CCCCC2)c1C (centres undefined),?,/,/,/,-20%,9
Cc1ccc(C)n1-c1nnc(N2CCC(C(=O)NCCCN3CC(C)CC(C)C3)CC2)s1 (centres undefined),-18%,-6%,1%,17%,?,0
Cc1ccc(Nc2sc(C(=O)c3ccccc3)c(N)c2C(N)=O)cc1,?,-22%,/,/,?,/
COc1cc(NC(=O)CSc2nc3[nH]ncc3c(=O)n2-c2ccccc2)cc(OC)c1OC,26µM*,/,/,/,?,?
CC(C)CN(C(=O)c1ccc(C(F)(F)F)cc1)c1c(N)n(CC(C)C)c(=O)[nH]c1=O,-3%,?,1%,-2%,4%,21
COc1ccc(OC)c(-c2cc(Cl)c3c(c2)CC(CNC(=O)c2cnn4cccnc24)O3)c1 (centres undefined),-15%,/,/,/,19%[9.04 µM],/
CCN1C(=O)[C@H]2[C@@H](c3ccc(C)cc3)N3C(=O)N(c4ccccc4)C(=O)[C@@]3(C)[C@H]2C1=O,2%,0%,?,-8%,14%,13
COc1cc(OC)cc(C(=O)NCC(=O)OCc2ccc(Cl)c(Cl)c2)c1,-2%,-7%,9%,-15%,?,33
COc1ccc(C)cc1-n1nnnc1SCc1nc(N)nc(N(C)C)n1,6.5µM*,/,/,/,4.6µM*,-12
Cc1ccc2nc(NCc3ccccc3Cl)c3nnnn3c2c1,10µM*,/,/,/,?,/
O=C(O)c1ccc(Nc2nc(-c3cc4ccccc4oc3=O)cs2)cc1O,?,?,13µM*,?,?,0
COc1nc(C)ccc1-c1noc(-c2cccnc2)n1,-5%,0%,?,?,-4%,74
CCc1ccc(C2C(C(=O)Nc3ccc(Cl)cc3)=C(C)Nc3ncnn32)cc1 (centres undefined),-18%,/,/,/,?,/
COc1ccccc1N1CCN(C(=O)C2c3ccccc3Oc3ccccc32)CC1,2.9µM*,?,1.8µM*,5.8µM*,2.9µM*,24
CCN(CC)c1ccc(NC(=O)C(NS(=O)(=O)c2cccs2)C(C)C)c(C)c1 (centres undefined),21µM*,/,/,/,21µM*,/
CCC(=O)OCCNc1cc(Sc2nc3ccccc3s2)c2nonc2c1[N+](=O)[O-],2.1µM*,-13%,-9%,-11%,1.6µM*,-14
Cc1ccc(S(=O)(=O)N(C)c2ccc(C(=O)Nc3ccccc3C(=O)N3CCOCC3)cc2)cc1,?,2%,-36%,?,-16%,i
N=C1/C(=C/c2ccc(-c3cccc(C(=O)O)c3)o2)C(=O)N=C2SC(CC(=O)N3CCOCC3)=NN12,21%,0%,-9%,?,-11%,-2
O=[N+]([O-])c1cc(S(=O)(=O)N2CCCC2)ccc1NCCCN1CCOCC1,-23%,2%,6%,-2%,6%,-3
Cc1ccc2c(c1Br)/C(=N/N1C(=O)c3ccccc3C1=O)C(=O)N2,23µM*,?,?,4%,21µM*,-13
SMILES,TDP1 cell noCPT,Chronic BCR inh,MCF10A rerep,SW480 rereplic,TDP1 cell CPT,IL-1B inflam inh
Cc1cccc(-c2nnc3n(CCc4ccccc4)c(=O)c4ccccc4n23)c1,26µM*,/,/,/,?,/
CCCCCCCCCCCCCC(=O)O[C@H](CC(=O)O)C[N+](C)(C)C,-21%,/,/,/,?,/
O=C(O)c1cccc2c1C(=O)c1ccc(-c3ccc(Cl)c(C(F)(F)F)c3)cc1S2(=O)=O,-6%,-7%,-4%,0%,-1%,-78*
COc1cccc(CNC(=O)c2cc(C)nc3ccccc23)c1,1%,1%,-1%,-12%,0%,25
CCOc1ccc(-c2nnc(SCC(=O)NCCC(C)C)nc2-c2ccc(OCC)c(OC)c2)cc1OC,?,4%,/,/,15µM*,/
Cc1ccc(NC(=O)c2ccc(CNS(=O)(=O)c3ccc4c(c3)C(C)(C)C(=O)N4C)cc2)cc1,-18%,/,/,/,2%,/
Cc1cccc2sc(N(CCCN(C)C)C(=O)c3nc4ccccc4s3)nc12,13µM*,-7%,16%,0%,13µM*,-1
COc1ccc(OC)c(NC2=C(Cl)C(=O)N(Cc3ccccc3)C2=O)c1,?,?,?,6%,?,-165*
CCn1nnnc1SCC(=O)N1CCCCC1,-5%,0%,1%,2%,2%,7
COC(=O)CCCCCCCCC(O)CN(C)C (centres undefined),16µM*,?,?,?,?,23
Cc1sc(-n2c(C)cc(/C=C3\SC(=S)NC3=O)c2C)c(C#N)c1C,-28%,?,-2%,8.2µM*,?,24
CN(C)CCNC(=O)Cc1ccc(NC(=O)N2CCCCc3ccccc32)cc1,-9%,/,/,/,-9%,/
COC(=O)c1cc2nc(-c3ccc(C)cc3)cc(C(F)(F)F)n2n1,-1%,3%,?,15%,-1%,13
C[C@@H]1COC(=O)[C@@H](Cc2ccc(F)cc2)C/C=C\C[C@@H](CC(=O)N(CCO)Cc2ccccc2)C(=O)N1,?,1%,34%,-8%,?,1
CCCOc1ccc(C(=O)C(c2ccccc2)N2CCOCC2)cc1 (centres undefined),?,20%,0%,-4%,?,-3
OCCCn1c(CCCNc2nc(-c3cccc(Br)c3)cs2)nc2cc(Cl)c(N3CCCCC3)cc21,16µM*,14%,?,15%,?,0
